NS1 function inh – inhibitors of influenza NS1 protein function; AID 2326; 270,000 compounds, 0.4% hits; Potency, µM (series often up to 46.1 µM), for the others: at the top dose activity, positive = more growth; calls by dose curve; note: potency is the fitted concentration of half-maximal effect; actives are rising curves; nearly all actives have a fitted effect of over 50% in size
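In this qHTS, NS1 from influenza A is expressed in budding yeast, where it slows growth. Cells are switched from glucose to 2% galactose medium (pH 6.0, -URA), treated with compound, and growth recovery is read at OD600.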
Shiga inhibitor – blocks Shiga toxin action in Vero cells; Vero cells, Shiga toxin protein synthesis inhibition reporter; inhibition, % at 38.7 µM; 290,000 compounds, 9.2% hits; AID 2315; in the data active = inhibition mostly above about 28%, no sharp cut-off; inactive = mostly below about 43%; note: 0% is about no effect
CHX counter – affects cycloheximide protein synthesis inhibition readout, counter-screen | cell reporter, cycloheximide protein synthesis inhibition counterscreen | max response, % | 300,000 compounds, 12% hits; in the data active = max response mostly above about 13%, no sharp cut-off; inactive = mostly below about 14%; note: read at 38.3 µM for the half of the compounds with a filed dose; 0% is about no effect
Pf growth 48h – inhibits P. falciparum growth in the first generation, 48 h | Potency, µM (titrated, usually from 28.7 µM), without a hit: top-dose activity change, negative = inhibition, most hits filed as inhibitors | 310,000 compounds, 5.9% hits | P. falciparum luciferase growth in erythrocytes, 48 h | AID 504832; note: potency is the fitted concentration of half-maximal effect; % is set by controls: 0 for no effect and ±100 for the full control effect
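Luciferase-expressing parasites in RBCs, 2% Hct / 0.1% parasitemia final; RPMI 1640 + 0.5% Albumax; 37 C, 5% CO2, one generation; luminescence read-out, lower signal = inhibition.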
Pf growth 96h – P. falciparum growth inhibition at 96 hour, primary screen for plastid delayed-death inhibitors; P. falciparum luciferase reporter growth, 96 h; 320,000 compounds, 6.9% hits; Potency, µM (top dose mostly 28.7 µM), for the others: top-dose activity change, negative = inhibition, most hits filed as inhibitors; note: potency is the fitted concentration of half-maximal effect; % is set by controls: 0 for no effect and ±100 for the full control effect
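Infected RBCs, 2% Hct / 0.05% parasitemia final; luciferase-reporter P. falciparum; cpd 96 h, 37 C, 5% CO2; luciferase detection reagent; luminescence.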
SARS PLP yeast – blocks SARS-CoV papain-like protease in a yeast assay; S. cerevisiae expressing SARS-CoV PLpro, growth rescue; Potency, µM (series often up to 32.9 µM), for inactives: top-dose activity, positive = growth rescue, hits mostly activators; 330,000 compounds, 0.19% hits; calls by dose curve; note: potency is the fitted concentration of half-maximal effect; 0% is about no effect; nearly all actives have a fitted effect of over 55% in size
* marks the source's active call; other numbers are inactive results; i = inactive; u = inconclusive; x = no result shown; + = active, no number. Sampled rows, rich in hits. Any-hit rate of the full collection: about 21%. Unless noted, calls come from the whole dose curve; as a rule, active = well fitted inhibition curve with a large enough effect; inconclusive = small, poorly fitted or top-dose-only effect, or another doubt; inactive = no such curve, though single readings can be large or run the other way.

SMILES	NS1 function inh	Shiga inhibitor	CHX counter	Pf growth 48h	Pf growth 96h	SARS PLP yeast
Cc1ccc(NC(=O)CCSc2ccccc2)c(C)c1	-2%	55*	24*	3%	u	0%
Cc1ccc(-c2n[nH]c(=S)n2/N=C/c2ccncc2)cc1	x	10	-7	7%	-4%	-3%
CCn1c(SC(C)C(=O)NCC2CCCO2)nc2ccccc21 (stereo not given)	x	x	x	-3%	10%	-16%
O=Cc1coc2c(ccc3ccccc32)c1=O	-62%	4	8	28%	38%	-10%
O=C(CSc1cccc(C(F)(F)F)c1)Nc1ccc(Cl)cc1Cl	-5%	-20	-2	42%	68%	-9%
CC(=O)c1cccc(NC(=O)c2ccc3ccccc3c2)c1	-28%	x	28*	151%	-10%	-7%
Nc1c(S(=O)(=O)c2ccccc2)c2nc3ccccc3nc2n1/N=C/c1ccco1	13%	-6	-1	u	u	-2%
O=C(Nc1cccnc1N1CCOCC1)c1cc2ccccc2oc1=O	-12%	47*	26*	-5%	-16%	-2%
O=C(Cn1cnc2c(oc3ccccc32)c1=O)c1ccccc1	-62%	53*	54*	175%	7%	-15%
COc1cccc(/C=N/NC(N)=S)c1OCc1cccc(Cl)c1	19%	-2	-4	12µM*	3.7µM*	10%
O=C1c2ccccc2S(=O)(=O)N1CC1CC(c2ccccc2)=NO1 (stereo not given)	-36%	89*	44*	37%	11%	17%
O=[N+]([O-])c1ccc(N2CCN(S(=O)(=O)c3ccccc3)CC2)cc1NCc1ccco1	9%	10	4	-20%	13µM*	22%
O=c1[nH]c(COc2ccc(Cl)cc2Br)nc2ccccc12	-3%	127*	51*	0%	-56%	-15%
O=C(Nc1sc2c(c1C(=O)O)CCC2)c1ccccc1	-188%	143*	41*	44%	x	4%
C#Cc1ccc([C@H]2C=C(C(=O)N3CCOCC3)O[C@@H](OCc3ccc(CO)cc3)C2)cc1	-1%	-7	-2	u	u	-2%
O=C(COc1ccc(Cl)cc1)N/N=C/c1cccc2cccnc12	-4%	-35	-2	21%	42%	-5%
CN(C(=O)COC(=O)C1CCN(S(=O)(=O)c2cccs2)CC1)c1ccccc1	x	-9	-1	-27%	20%	-2%
COc1cc2c(cc1NC(=O)c1cccnc1)CCCC2	-7%	23	20*	14%	u	8%
N#C/C(=C\c1ccc(O)c([N+](=O)[O-])c1)c1nc2ccccc2s1	x	62	25	-15%	u	-4%
CC1=NN(C(=O)COc2ccc(C)c(C)c2)C(O)(c2ccccc2)C1 (stereo not given)	8%	-11	0	2%	39%	5%
COc1ccc(CCNC(=O)c2coc3ccccc3c2=O)cc1OC	6%	24	27	u	u	0%
CC(C)(C)NC(=O)/C=C/c1cccc(C(F)(F)F)c1	-9%	16	14*	11%	-12%	17%
COc1ccc(CN2CCN(CCCc3ccccc3)C(CCO)C2)c(O)c1 (stereo not given)	-15%	-7	1	u	2.9µM*	3%
CC(=O)Nc1ccc2c(c1)nc1n2CCSC1	2%	-42	1	x	24%	-8%
CCCN1CN(c2ccccc2)C(=S)N(c2ccccc2)C1	7%	27	2	-4%	-28%	-2%
SMILES	NS1 function inh	Shiga inhibitor	CHX counter	Pf growth 48h	Pf growth 96h	SARS PLP yeast
COc1ccccc1Oc1coc2cc(OCC(N)=O)ccc2c1=O	4%	-4	-1	-28%	4%	1%
CCc1cc(C(=O)NNC(=O)CCN2CCN(c3ccccc3)CC2)sc1C	5%	-11	-1	5%	29%	26%
O=C(/C=C/c1ccc(S(=O)(=O)N2CCOCC2)cc1)NCCc1ccc(C(F)(F)F)cc1	x	x	x	12µM*	6.6µM*	2%
COc1ccc(Nc2nc(N3CCOCC3)nc(N3CCOCC3)n2)cc1Cl	9%	1	-3	-28%	8%	0%
COc1ccc(S(=O)(=O)N(Cc2ccccc2)c2ccccc2C(=O)O)cc1	u	x	-2	2%	13µM*	-4%
O=c1[nH]c(-[n+]2ccccc2)c(/C=N/N=C(\[O-])c2ccccc2)s1	2%	41*	19*	14%	0%	2%
Cc1ccc(C)c(NC(=O)CN(C)C(=O)c2sccc2C)c1	x	x	x	1%	2%	8%
Cc1cc(C)c(S(=O)(=O)Nc2nnc(C3CCCCC3)s2)c(C)c1	-117%	13	0	0%	1%	-23%
CCOC(=O)Cc1csc(NC(=O)COc2cccc(C)c2)n1	x	-5	-1	-10%	-22%	6%
Cc1cccnc1NC(=S)Nc1ccc(Cl)c(Cl)c1	-8%	103*	32*	43%	u	-1%
C=C(C)c1cccc(C(C)(C)NC(=O)N2CCN(C/C=C/c3ccccc3)CC2)c1	-46%	-9	-3	3%	u	0%
O=C(Nc1ccc2oc(-c3ccccc3)nc2c1)c1cccs1	-14%	67*	55*	118%	48%	-31%
CCOC(=O)c1sc(N2N=C(C)C(N=Nc3cccc(C)c3)C2=O)nc1C (stereo not given)	9%	39	15	u	-8%	0%
CC1=C(C)CC2(SC1)C(=O)N(c1ccccc1)N=C2N (stereo not given)	x	48*	23*	40%	8%	2%
S=C(NCc1ccc2c(c1)OCO2)Nc1ccc(-c2nc3ccccc3[nH]2)cc1	19%	62*	32*	12µM*	5.2µM*	-1%
c1ccc2nc(-c3ccc4c(c3)OCO4)ccc2c1	-3%	71*	55*	292%	240%	-11%
Fc1ccc(COc2ccccc2C(=S)N2CCCC2)cc1	-9%	34	2	-28%	-72%	13%
O=C(N[C@@H](Cc1ccccc1)C(=O)NC1CCCCCC1)c1ccco1	0%	98*	53*	x	16%	0%
CCOc1cccc(/C=N/NC(=S)Nc2ccccc2[N+](=O)[O-])c1O	9%	154*	38*	-50%	u	6%
O=C(NCCc1cccs1)C1CC(c2cccc(F)c2)=NO1 (stereo not given)	-36%	5	5	u	1.7µM*	-2%
CC(=O)Nc1ccc(-c2cc(NC(C)=O)n(-c3ccccc3)n2)cc1	-2%	-18	-2	8%	45%	0%
CCCCC1C(=O)N(c2ccccc2)N(c2ccccc2)C1=O	u	10	10	u	3.3µM*	2%
COc1ccc(OCC2CCCN(Cc3nc(CC4CC4)no3)C2)cc1 (stereo not given)	-10%	24	19*	17%	u	-1%

Screens deposited in PubChem BioAssay by National Center for Advancing Translational Sciences (NCATS).
